Reference: PubChem BioAssay (EPA / NIEHS)
Calls of active or inactive are those of the source. The calls were made as follows: active = hit-call score of the fitted dose curve at least 0.9, where 1 is the maximum; inactive = score below 0.9.

How the values were obtained:
[1] = molecular target: Bile acid receptor (Homo sapiens) (UniProt Q96RI1); experiment: ATG_IR1_CIS: Attagene CIS-FACTORIAL HepG2 Assay for human Nuclear Receptor Subfamily 1 Group H Member 4 (NR1H4), IR1 submotif (AID 2282946); conditions: IR1 reporter transcription, actives raise or lower the signal
Chain of Bile acid receptor (Homo sapiens) (Q96RI1 whole entry, looked up): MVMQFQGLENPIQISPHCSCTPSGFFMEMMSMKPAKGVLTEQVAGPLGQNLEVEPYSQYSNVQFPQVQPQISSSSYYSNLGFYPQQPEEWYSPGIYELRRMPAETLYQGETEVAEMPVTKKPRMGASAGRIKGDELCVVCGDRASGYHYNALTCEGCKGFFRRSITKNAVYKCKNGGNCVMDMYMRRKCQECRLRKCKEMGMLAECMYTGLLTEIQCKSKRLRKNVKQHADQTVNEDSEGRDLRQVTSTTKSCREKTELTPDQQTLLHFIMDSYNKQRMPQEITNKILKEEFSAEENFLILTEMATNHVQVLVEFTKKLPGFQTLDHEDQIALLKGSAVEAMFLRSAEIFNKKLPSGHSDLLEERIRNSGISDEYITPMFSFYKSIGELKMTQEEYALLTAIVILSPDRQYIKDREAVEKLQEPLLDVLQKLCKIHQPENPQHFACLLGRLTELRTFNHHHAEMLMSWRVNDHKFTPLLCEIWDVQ
How it was run: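 Readout: reporter transcript levels by RT-PCR with fluorescent capillary electrophoresis, from HepG2 cells transiently transfected with multiplexed cis-regulated reporters and dosed 24 h. Gain- or loss-of-signal fitted versus DMSO negative control.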

[2] = ATG_GRE_CIS: Attagene CIS-FACTORIAL HepG2 Assay for human Glucocorticoid Response Elements (GRE) (AID 2282947); conditions: HepG2 GRE cis-reporter, Attagene multiplex mRNA; actives raise or lower the signal
How it was run: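 Cells (HepG2) bearing transfected cis-promoter reporter transcription units were treated with chemical for 24 hours. Reporter mRNA was measured via RT-PCR with capillary electrophoresis, and activity was fitted in both directions relative to DMSO.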

[3] = ATG_ISRE_CIS: Attagene CIS-FACTORIAL HepG2 Assay for human Interferon Regulatory Factor 1 (IRF1) binding to an Interferon-Stimulated Response Element (ISRE) (AID 2282948); conditions: HepG2 ISRE cis-reporter (Attagene), mRNA transcription readout; actives raise or lower the signal
How it was run: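 Endogenous transcription factor activity read as reporter transcript abundance via RT-PCR and capillary electrophoresis. HepG2 cells transiently transfected, 24 h chemical exposure. Gain or loss fitted against DMSO baseline.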

[4] = ATG_M_32_CIS: Attagene CIS-FACTORIAL HepG2 Assay for M32 Transcription Factor (Internal Marker) (AID 2282949); conditions: HepG2 Attagene cis-factorial M32 reporter, mRNA; actives raise or lower the signal;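 also: background control marker of the multiplexed CIS panel rather than a real target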
How it was run: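 HepG2 human liver cells transiently transfected with cis-promoter-driven multiple reporter transcription units, dosed 24 h. Reporter mRNA quantified by RT-PCR, FAM-labelled primer extension, HpaI digest and capillary electrophoresis; bidirectional fit versus DMSO baseline.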

[5] = ATG_M_06_CIS: Attagene CIS-FACTORIAL HepG2 Assay for M06 Transcription Factor (Internal Marker) (AID 2282950); conditions: HepG2 Attagene CIS-FACTORIAL M06 internal marker reporter; actives raise or lower the signal
How it was run: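 Terse: HepG2, transient MRTU transfection (FuGene 6), 24 h dosing; total RNA, oligo(dT) RT, PCR, FAM label, HpaI cut, capillary electrophoresis; bidirectional fit vs DMSO baseline; background-control endpoint.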

[6] = molecular target: Hypoxia-inducible factor 1-alpha (Homo sapiens) (UniProt Q16665); experiment: ATG_HIF1a_CIS: Attagene CIS-FACTORIAL HepG2 Assay for human Hypoxia Inducible Factor 1 (HIF1A) (AID 2282951); conditions: HepG2 Attagene cis-factorial HIF1a reporter transcription; actives raise or lower the signal
Chain of Hypoxia-inducible factor 1-alpha (Homo sapiens) (Q16665 whole entry, looked up, the tested form may be a part): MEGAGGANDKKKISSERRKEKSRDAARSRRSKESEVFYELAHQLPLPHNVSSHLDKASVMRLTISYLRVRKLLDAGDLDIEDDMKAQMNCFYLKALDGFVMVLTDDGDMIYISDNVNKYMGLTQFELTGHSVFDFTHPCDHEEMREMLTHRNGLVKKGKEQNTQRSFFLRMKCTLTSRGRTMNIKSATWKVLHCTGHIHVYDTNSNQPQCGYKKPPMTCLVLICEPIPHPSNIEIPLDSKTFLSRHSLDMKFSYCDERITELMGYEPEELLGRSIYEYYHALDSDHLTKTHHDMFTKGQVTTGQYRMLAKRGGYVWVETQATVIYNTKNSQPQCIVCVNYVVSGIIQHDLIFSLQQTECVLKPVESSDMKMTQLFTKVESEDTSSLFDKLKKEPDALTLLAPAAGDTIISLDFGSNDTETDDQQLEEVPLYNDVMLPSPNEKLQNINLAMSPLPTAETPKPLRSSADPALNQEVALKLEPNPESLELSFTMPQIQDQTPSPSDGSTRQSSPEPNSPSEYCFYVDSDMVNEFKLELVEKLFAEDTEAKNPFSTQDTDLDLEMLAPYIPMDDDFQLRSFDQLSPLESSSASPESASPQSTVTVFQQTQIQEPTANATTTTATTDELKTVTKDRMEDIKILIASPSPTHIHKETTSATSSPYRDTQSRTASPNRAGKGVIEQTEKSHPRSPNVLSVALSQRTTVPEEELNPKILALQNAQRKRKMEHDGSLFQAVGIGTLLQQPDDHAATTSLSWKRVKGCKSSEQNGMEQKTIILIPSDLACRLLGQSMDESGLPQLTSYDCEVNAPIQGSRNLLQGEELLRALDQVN
How it was run: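 Transient MRTU transfection of human HepG2 liver cells, 24 h compound treatment, then total RNA isolation, oligo(dT) reverse transcription, PCR amplification, fluorescent labelling and capillary electrophoresis of reporter fragments. Gain or loss relative to DMSO.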

[7] = molecular target: Hepatocyte nuclear factor 6 (Homo sapiens) (UniProt Q9UBC0); experiment: ATG_HNF6_CIS: Attagene CIS-FACTORIAL HepG2 Assay for human Hepatocyte Nuclear Factor 6 (HNF6) (AID 2282952); conditions: HepG2 Attagene cis-factorial HNF6 reporter transcription; actives raise or lower the signal
Chain of Hepatocyte nuclear factor 6 (Homo sapiens) (Q9UBC0 whole entry, looked up): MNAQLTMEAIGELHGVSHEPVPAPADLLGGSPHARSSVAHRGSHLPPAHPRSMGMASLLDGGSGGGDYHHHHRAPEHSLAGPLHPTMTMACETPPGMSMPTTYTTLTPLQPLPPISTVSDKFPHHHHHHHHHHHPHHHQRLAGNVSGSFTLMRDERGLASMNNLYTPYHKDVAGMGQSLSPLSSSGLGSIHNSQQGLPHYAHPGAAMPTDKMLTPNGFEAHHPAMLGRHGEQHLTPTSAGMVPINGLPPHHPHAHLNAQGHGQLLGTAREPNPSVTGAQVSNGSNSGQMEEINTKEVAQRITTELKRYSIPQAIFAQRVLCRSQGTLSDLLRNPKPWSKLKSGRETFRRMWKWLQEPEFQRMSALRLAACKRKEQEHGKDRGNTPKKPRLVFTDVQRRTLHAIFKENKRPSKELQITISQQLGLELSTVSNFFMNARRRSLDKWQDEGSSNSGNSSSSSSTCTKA
How it was run: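 Endogenous factor activity read in transiently transfected HepG2 via promoter-regulated reporter transcripts. RNA harvested 24 h post-dosing, reverse-transcribed, PCR-amplified, FAM-labelled, HpaI-digested and resolved by capillary electrophoresis; fitted in both directions against DMSO.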

[8] = molecular target: Heat shock factor protein 1 (Homo sapiens) (UniProt Q00613); experiment: ATG_HSE_CIS: Attagene CIS-FACTORIAL HepG2 Assay for human Heat Shock Transcription Factor 1 (HSE) (AID 2282953); conditions: HepG2 HSE cis-reporter, Attagene RNA transcription; actives raise or lower the signal
Chain of Heat shock factor protein 1 (Homo sapiens) (Q00613 whole entry, looked up, the tested form may be a part): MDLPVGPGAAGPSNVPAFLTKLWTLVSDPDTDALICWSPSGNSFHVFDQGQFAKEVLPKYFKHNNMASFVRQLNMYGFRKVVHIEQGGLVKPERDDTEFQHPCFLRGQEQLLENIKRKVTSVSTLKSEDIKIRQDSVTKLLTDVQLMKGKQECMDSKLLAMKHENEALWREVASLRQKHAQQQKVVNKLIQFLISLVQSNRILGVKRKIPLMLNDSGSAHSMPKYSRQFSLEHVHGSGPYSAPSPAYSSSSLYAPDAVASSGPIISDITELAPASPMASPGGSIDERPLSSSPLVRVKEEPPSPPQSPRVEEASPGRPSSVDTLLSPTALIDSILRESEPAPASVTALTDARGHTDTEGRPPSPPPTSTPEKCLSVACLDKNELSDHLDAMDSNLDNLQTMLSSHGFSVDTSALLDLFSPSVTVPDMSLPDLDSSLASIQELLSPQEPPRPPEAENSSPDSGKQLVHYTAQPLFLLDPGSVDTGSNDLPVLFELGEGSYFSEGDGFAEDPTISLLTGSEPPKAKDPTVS
How it was run: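 Read-out: fluorescence of reporter-specific RT-PCR fragments separated by capillary electrophoresis. HepG2 carrying transfected cis-element reporter units; 24 h dosing; activity fitted in both directions relative to DMSO baseline.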

[9] = ATG_MRE_CIS: Attagene CIS-FACTORIAL HepG2 Assay for human Metal Responsive Element (MRE) (AID 2282954); conditions: HepG2 MRE cis-reporter transcription, Attagene multiplex; actives raise or lower the signal
How it was run: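 Cells were transfected with cis-promoter reporter transcription units, then dosed for 24 h. RNA was reverse-transcribed, amplified, fluorescently labelled and resolved by capillary electrophoresis, and activity was fitted in both directions relative to DMSO.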

[10] = molecular target: Paired box protein Pax-6 (Homo sapiens) (UniProt P26367); experiment: ATG_Pax6_CIS: Attagene CIS-FACTORIAL HepG2 Assay for human Paired Box 6 (PAX6) (AID 2282956); conditions: HepG2 CIS-FACTORIAL PAX6 reporter transcription, RNA readout; actives raise or lower the signal
Chain of Paired box protein Pax-6 (Homo sapiens) (P26367 whole entry, looked up): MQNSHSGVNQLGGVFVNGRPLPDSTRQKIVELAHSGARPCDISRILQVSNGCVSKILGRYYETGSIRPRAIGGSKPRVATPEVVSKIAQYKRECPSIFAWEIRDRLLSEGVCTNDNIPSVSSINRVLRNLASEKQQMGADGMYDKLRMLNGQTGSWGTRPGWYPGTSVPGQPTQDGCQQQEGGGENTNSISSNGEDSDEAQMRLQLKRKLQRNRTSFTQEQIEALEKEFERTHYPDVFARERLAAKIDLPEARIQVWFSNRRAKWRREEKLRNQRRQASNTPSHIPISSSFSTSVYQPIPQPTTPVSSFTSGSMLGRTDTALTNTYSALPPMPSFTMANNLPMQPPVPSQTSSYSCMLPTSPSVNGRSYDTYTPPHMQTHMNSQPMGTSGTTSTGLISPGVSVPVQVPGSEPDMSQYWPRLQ
How it was run: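 Read-out is reporter transcript level, measured by RT-PCR with fluorescent primer extension and capillary electrophoresis after 24 h dosing of transfected HepG2 cells. Activity in either direction fitted relative to DMSO control.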

[11] = ATG_PXRE_CIS: Attagene CIS-FACTORIAL HepG2 Assay for human Pregnane X Receptor Element (PXRE) (AID 2282957); conditions: HepG2 Attagene CIS-FACTORIAL PXRE reporter, mRNA; actives raise or lower the signal
How it was run: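 Reporter transcripts under endogenous PXR-responsive cis-regulation quantified from total RNA of transfected HepG2 cells 24 h post-dosing, via RT-PCR with fluorescent primer extension and capillary electrophoresis. Gain or loss of signal fitted against DMSO baseline.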

[12] = ATG_RORE_CIS: Attagene CIS-FACTORIAL HepG2 Assay for human RAR-related Orphan Receptor Element (RORE) (AID 2282959); conditions: HepG2 Attagene cis-factorial RORE reporter, mRNA; actives raise or lower the signal
How it was run: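 Transient MRTU transfection of human HepG2 liver cells (FuGene 6); 24 h compound exposure; TriZol RNA, oligo(dT) RT, PCR, FAM labeling, HpaI cut, CE fragment analysis. DMSO = negative control/baseline.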

[13] = ATG_Sox_CIS: Attagene CIS-FACTORIAL HepG2 Assay for human SRY-box transcription factor (SOX) (AID 2282960); conditions: HepG2 Attagene cis-factorial SOX reporter, mRNA; actives raise or lower the signal
How it was run: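 Endogenous factor activity in human liver HepG2 cells carrying transfected cis-regulated reporter units. RNA taken 24 h post-dose, reverse-transcribed, PCR-amplified and sized by capillary electrophoresis. Gain or loss of signal fitted relative to DMSO.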

[14] = molecular target: Transcription factor Sp1 (Homo sapiens) (UniProt P08047); experiment: ATG_Sp1_CIS: Attagene CIS-FACTORIAL HepG2 Assay for human Specificity Protein 1 (Sp1) (AID 2282961); conditions: HepG2 Sp1 cis-reporter transcription, actives raise or lower the signal
Chain of Transcription factor Sp1 (Homo sapiens) (P08047 whole entry, looked up): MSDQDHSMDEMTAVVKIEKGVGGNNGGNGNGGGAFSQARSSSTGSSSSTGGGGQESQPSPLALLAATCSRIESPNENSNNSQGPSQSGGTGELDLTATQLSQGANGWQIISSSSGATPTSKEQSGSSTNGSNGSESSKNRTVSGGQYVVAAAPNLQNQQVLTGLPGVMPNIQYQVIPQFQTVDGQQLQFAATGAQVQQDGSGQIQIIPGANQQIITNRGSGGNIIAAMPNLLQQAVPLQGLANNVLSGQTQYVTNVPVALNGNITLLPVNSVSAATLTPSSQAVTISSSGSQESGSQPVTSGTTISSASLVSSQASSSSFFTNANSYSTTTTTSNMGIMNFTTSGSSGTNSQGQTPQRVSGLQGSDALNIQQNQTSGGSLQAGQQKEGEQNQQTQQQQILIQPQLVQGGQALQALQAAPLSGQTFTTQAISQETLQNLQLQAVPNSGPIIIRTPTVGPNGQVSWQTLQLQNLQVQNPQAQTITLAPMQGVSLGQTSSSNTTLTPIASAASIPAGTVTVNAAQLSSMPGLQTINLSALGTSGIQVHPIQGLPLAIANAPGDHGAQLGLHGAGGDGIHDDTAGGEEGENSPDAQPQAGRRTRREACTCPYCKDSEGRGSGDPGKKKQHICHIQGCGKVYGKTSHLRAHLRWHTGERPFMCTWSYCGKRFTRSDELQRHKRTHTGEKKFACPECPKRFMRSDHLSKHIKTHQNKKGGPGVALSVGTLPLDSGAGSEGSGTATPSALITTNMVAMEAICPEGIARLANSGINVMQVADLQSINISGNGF
How it was run: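 Transient MRTU-transfected HepG2, 24 h compound exposure. Total RNA → oligo(dT) RT → PCR of reporter → 6-FAM primer extension → HpaI digest → CE. Endpoint fitted both directions vs DMSO.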

[15] = ATG_SREBP_CIS: Attagene CIS-FACTORIAL HepG2 Assay for human Sterol Regulatory Element Binding (SREBP) (AID 2282962); conditions: HepG2 Attagene cis-factorial SREBP reporter, mRNA; actives raise or lower the signal
How it was run: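 Endogenous SREBP activity read as cis-element-driven reporter transcript in transiently transfected HepG2, 24 h post-dosing; quantified via RT-PCR plus capillary electrophoresis of fluorescent fragments. Gain or loss of signal fitted relative to DMSO baseline.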

[16] = molecular target: Signal transducer and activator of transcription 3 (Homo sapiens) (UniProt P40763); experiment: ATG_STAT3_CIS: Attagene CIS-FACTORIAL HepG2 Assay for human Signal Transducer and Activator of Transcription 3 (STAT3) (AID 2282963); conditions: HepG2, Attagene cis-factorial STAT3 reporter transcription; actives raise or lower the signal
Chain of Signal transducer and activator of transcription 3 (Homo sapiens) (P40763 whole entry, looked up): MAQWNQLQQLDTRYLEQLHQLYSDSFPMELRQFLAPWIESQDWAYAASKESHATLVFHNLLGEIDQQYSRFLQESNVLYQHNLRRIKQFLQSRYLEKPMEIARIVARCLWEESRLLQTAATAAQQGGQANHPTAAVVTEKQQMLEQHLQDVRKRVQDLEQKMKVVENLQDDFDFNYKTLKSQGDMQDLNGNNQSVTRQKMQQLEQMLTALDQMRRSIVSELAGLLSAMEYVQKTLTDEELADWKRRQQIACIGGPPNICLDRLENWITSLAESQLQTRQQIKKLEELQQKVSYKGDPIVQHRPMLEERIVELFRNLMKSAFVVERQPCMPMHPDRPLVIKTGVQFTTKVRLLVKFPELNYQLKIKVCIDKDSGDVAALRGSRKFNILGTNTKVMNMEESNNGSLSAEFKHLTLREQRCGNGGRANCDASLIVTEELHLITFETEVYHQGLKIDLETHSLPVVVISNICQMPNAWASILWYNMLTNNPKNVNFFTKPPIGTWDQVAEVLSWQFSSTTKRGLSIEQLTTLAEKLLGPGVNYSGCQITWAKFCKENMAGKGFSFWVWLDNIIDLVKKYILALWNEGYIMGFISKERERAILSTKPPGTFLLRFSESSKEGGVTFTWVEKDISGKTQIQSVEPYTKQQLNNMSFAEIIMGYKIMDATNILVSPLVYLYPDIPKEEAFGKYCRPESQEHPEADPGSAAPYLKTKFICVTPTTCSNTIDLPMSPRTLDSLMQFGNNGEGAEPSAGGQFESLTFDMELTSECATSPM
How it was run: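 HepG2, MRTU-transfected, 24 h dosing. RNA → RT → PCR → FAM label → HpaI → CE. Bidirectional fit vs DMSO.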

[17] = ATG_TA_CIS: Attagene CIS-FACTORIAL HepG2 Assay for human TA Basal Promoter (AID 2282964); conditions: HepG2 Attagene CIS-factorial TA basal promoter reporter; actives raise or lower the signal
How it was run: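 Transfected HepG2, 24 h compound exposure; RNA → RT-PCR → FAM primer extension → HpaI cut → CE fluorescence. Gain/loss-of-signal fitted against DMSO negative control. Background-control readout.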

[18] = ATG_TCF_b_cat_CIS: Attagene CIS-FACTORIAL HepG2 Assay for human T-Cell-Factor with beta-catenin (TCF/b-cat) (AID 2282965); conditions: HepG2 TCF/beta-catenin cis-reporter transcription, actives raise or lower the signal
How it was run: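 HepG2 cells transiently transfected with multiple cis-promoter-regulated reporter transcription units, so endogenous transcription factor activity is measured. Reporter mRNA read 24 hours after dosing by RT-PCR, fluorescent labelling and capillary electrophoresis; bidirectional fitting against DMSO.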

[19] = ATG_PBREM_CIS: Attagene CIS-FACTORIAL HepG2 Assay for human Phenobarbital-responsive Enhancer Module (PBREM) (AID 2282955); conditions: HepG2 PBREM cis-reporter, Attagene multiplexed transcription; actives raise or lower the signal
How it was run: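 Endogenous transcription factors in human liver HepG2 cells drive a PBREM cis-element reporter, whose transcript level after 24 h treatment is quantified by RT-PCR with capillary electrophoresis; activity fitted in both directions against DMSO.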

[20] = ATG_PPRE_CIS: Attagene CIS-FACTORIAL HepG2 Assay for human Peroxisome Proliferator-activated Response Element (PPRE) (AID 2282958); conditions: HepG2 PPRE cis-element reporter, Attagene transcription factor profiling; actives raise or lower the signal
How it was run: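 HepG2, transient MRTU transfection (cis promoter elements, endogenous TFs). 24 h dosing. RNA → oligo(dT) RT → PCR → 6-FAM primer extension → HpaI digest → CE. Bidirectional fit vs DMSO.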

Measured: AC50

COCCOCCOCCOC
not listed: [19] | [20]
inactive: all other assays above

CCCCCCCCCCCCc1ccccc1
not listed: [2]
inactive: all other assays above

Cn1c(=O)c2c(ncn2C)n(C)c1=O
not listed: [1] | [13] | [20]
inactive: all other assays above

CCn1nc(Cc2ccccc2)cc1C1CCN(C[C@H]2C[C@H](N(C)[C@@H](C(=O)O)C(C)C)C[C@@H]2c2cccc(F)c2)CC1
active: [3] 100 µM | [6] 26.6 µM | [15] 26.9 µM | [18] 100 µM
not listed: [1] | [9]
inactive: all other assays above

Nc1cccc(N)c1
not listed: [2] | [9] | [20]
inactive: all other assays above

C1N2CN3CN1CN(C2)C3
not listed: [2] | [13]
inactive: all other assays above

Clc1nc(Cl)c(Cl)c(Cl)c1Cl
not listed: [1]
inactive: all other assays above

CCOCCOCCOCCO
not listed: [2] | [9] | [13] | [20]
inactive: all other assays above

CC(C)=CCCC(C)=CC=O
active: [6] 100 µM | [9] 100 µM | [11] 4.7 µM | [13] 167 µM | [18] 157 µM
not listed: [1]
inactive: all other assays above

CCCCC(CC)COC(=O)c1ccc(C(=O)OCC(CC)CCCC)cc1 (centres undefined)
active: [11] 63 µM
not listed: [2] | [9] | [13] | [19]
inactive: all other assays above

CCCCCCCCCCCCCCCO
active: [1] 41.3 µM
not listed: [2] | [19]
inactive: all other assays above

O=c1n(CC2CO2)c(=O)n(CC2CO2)c(=O)n1CC1CO1 (centres undefined)
active: [2] 32.7 µM | [10] 59.6 µM | [11] 21.3 µM | [12] 65.3 µM | [14] 17.1 µM
not listed: [1] | [9] | [13]
inactive: all other assays above

CCNc1ccccc1
active: [6] 59.4 µM | [11] 35.5 µM
not listed: [2] | [9]
inactive: all other assays above

CC(=O)OCCC(C)C
not listed: [1]
inactive: all other assays above
